Among all 48,000 compounds or so, about 13,000 (27%) showed an effect of 50% or more. Some of the results follow.
These compounds were tested on Wolbachia pipientis (assay: Anti-Wolbachia Cell-Based Screen). Conditions: 5 µM.
Assay type: functional
Design: scale not given: in the data most compounds retested in dose-response had high values

SMILES | Percent Effect
NS(=O)(=O)CC1CCN(c2ncccc2C(F)(F)F)CC1 | -0.5729%
Cc1nc(C)n(CC(C)C(=O)N2CCC(CN3CCOCC3)CC2)n1 (configuration not stated) | -24.3%
CCn1cnnc1CNC(=O)N1CCN(Cc2ccco2)CC1 | 145.2%
CCOc1cccc(CCNC(=O)Cc2cccc(O)c2)n1 | 19.48%
CN(C)CC(=O)N1Cc2nc(C(=O)NCc3ccccc3)oc2C1 | 4.563%
CCN1C(=O)CO[C@@H]2CN(C(=O)C3CCOCC3)C[C@H]21 | 7.95%
COCCCNC(=O)C(C)(C)N(C)C1CCCC1 | 11.81%
Cc1nonc1CN(C)Cc1nc(-c2ccccc2Cl)oc1C | -14.91%
Cc1nc(CCCNC(=O)[C@H]2CNC[C@@H](C(=O)N3CCCC3)C2)sc1C | 84.73%
O=C(NCCCN1CCOCC1)c1cc(-c2ccc3c(c2)CCO3)n[nH]1 | -1.634%
CC(C1CC1)N(C)Cc1nnc(-c2ccc(Br)s2)o1 (configuration not stated) | -7.051%
CC(C)c1nc(C2CCCN(C(=O)c3ccc4c(c3)COC4)C2)no1 (configuration not stated) | 126.8%
Cc1noc(-c2ccc(N(C)Cc3ccncc3C)nc2)n1 | -8.712%
COc1nccnc1-c1cc(NC2CCNCC2)nc2[nH]ccc12 | -9.475%
CN(CCO)C[C@@H]1CN(Cc2ccccc2C#N)C[C@@H]1CO | 5.341%
CCc1cc(NC2CCN(Cc3ccccc3F)CC2)n2nccc2n1 | 21.54%
CCCn1ncc(C(=O)N(C)Cc2cc(C3CC3)[nH]n2)c1C | 103.9%
Cc1cc(C(=O)NC2CCN(c3ncccc3C#N)CC2)on1 | 2.44%
CN(C)CCN(Cc1ccccc1)C(=O)C1=NNC(=O)CC1 | -7.83%
CN(CCc1ccncc1)C1CCCN(Cc2noc(C3CC3)n2)C1 (configuration not stated) | 107.5%
CS(=O)(=O)c1ccc(NC(=O)CSC(F)(F)F)cn1 | 0.5317%
COCC(=O)N1CCO[C@H]2[C@H](OCc3cccnc3)CC[C@@H]21.O=C(O)C(F)(F)F | -4.337%
c1ccc(CN2CCN(c3ccc4nncn4n3)CC2)nc1 | 81.68%
CNC(=O)CN1CCC(NC(=O)CC(C)CCc2ccccc2)CC1 (configuration not stated) | 1.042%
Cc1cnc(N2CCOC(C(=O)NCc3ccccc3)C2)s1 (configuration not stated) | 138.3%
COCCNC(=O)CSc1nnc(OC(C)C)s1 | 5%

SMILES | Percent Effect
CNc1nc(CNC(=O)Nc2ccccc2SC)cs1 | 0.4301%
Cc1ccc(C(=O)NS(C)(=O)=O)cc1I | -7.571%
CN1C(=O)[C@H]2CC[C@@H]1CN(C(=O)Nc1cccc3ccccc13)C2 | 3.863%
Cc1ncsc1C(=O)N1CCC(c2ncncc2-c2ccnc(N)c2)C1 (configuration not stated) | 113.1%
CCC(C)N1Cc2c(C(=O)N3CCCC3)nn(C)c2C1.O=C(O)C(F)(F)F (configuration not stated) | 4.311%
Cn1cc(C[C@H]2[C@@H](O)CCN2C(=O)C2CC=CC2)cn1 | -1.047%
Cc1cnc(NCc2ccncc2)nc1-c1cnn(C)c1 | 107.1%
CCc1ncc2c(n1)CN(C(=O)Cc1cc(OC)cc(OC)c1)C2 | -17.96%
COc1ccc(CNC(C)c2cnn(C)c2)cc1OC1CCCC1 (configuration not stated) | 106.9%
Cc1ccc(NC(=O)[C@H]2C[C@H](C(=O)O)CN(CC(C)C)C2)cn1 | 103.8%
O=C(O)C(c1ccc2c(c1)OCCO2)N1CCCC1 (configuration not stated) | 10.75%
Cn1ccc(C(=O)Nc2cccc(-c3ccc4c(c3)CCO4)n2)cc1=O | -14.88%
CC[C@H](C)Nc1nccc(-c2cnc3sc(C)cn3c2=O)n1 | 91.04%
CNC(=O)CN1CCC(NC(=O)Cc2ccccc2OC(C)C)CC1 | -20.84%
Cc1ccsc1CN(Cc1ccccn1)CC(C)C | -7.102%
CNC(=O)NCC1CCC2(CCN(C(=O)c3cccnc3)CC2)CO1.O=C(O)C(F)(F)F (configuration not stated) | 102.7%
CC(C)N(CC(=O)Nc1ccc(Br)cc1Cl)Cc1cccnc1 | -0.1768%
Cc1cc(C)c(CNC(=O)N2CCOC(c3ccccc3)C2)c(=O)[nH]1 (configuration not stated) | 99.02%
CC(=O)N1CCCC1c1ccc(Br)cn1 (configuration not stated) | 103.5%
CS(=O)(=O)NC[C@H]1OC[C@H]2CN(CCc3ccccc3)CC[C@H]21.O=C(O)C(F)(F)F | 87.13%
Cc1cnn(CCNc2ncnc3c2CCN(CC2CCOC2)CC3)c1 (configuration not stated) | 11.29%
O=C(CSc1ccc2c(c1)OCCO2)NS(=O)(=O)c1ccccc1 | -10.89%
O=C1CCC2(CCOC2)CN1Cc1nc2ccc(Cl)cc2[nH]1 (configuration not stated) | -5.094%
CCCN(CCS(C)(=O)=O)C1CCc2ccccc2C1 (configuration not stated) | 9.171%
CCCSCC(=O)N1CCCC(CO)(CCC)C1 (configuration not stated) | 120.7%
O=S(=O)(Cc1ccccc1)NCCNc1ccc(-n2cccc2)nn1 | 11.81%

SMILES | Percent Effect
CCCN1CCN(S(=O)(=O)c2ccccc2OC)[C@H]2CS(=O)(=O)C[C@H]21 | -12.25%
OC[C@@H](O)CN(CCC(F)(F)F)c1ncc(Br)cn1 | 8.436%
CCc1cnc(N2CCOC(CCOC)C2)nc1 (configuration not stated) | -10.95%
CC(NC(=O)NCc1ccc(Cl)cc1)c1ccccn1 (configuration not stated) | 9.197%
Cc1ccc(CN2CC[C@H]3C(=O)N(Cc4cccnc4)CCO[C@H]3C2)o1.O=C(O)C(F)(F)F.O=C(O)C(F)(F)F | -24.56%
COCCNc1ccccc1CNC(=O)NCc1ccc(C)s1 | -4.597%
COCCNc1nc2c(c(NCC3CCOC3)n1)CCNCC2 (configuration not stated) | 0.8355%
CC(C)c1cc(C(=O)NCCc2nc3c(s2)CCC3)n(C)n1 | 118.8%
CC(=O)N1CC[C@H](c2nnc(Cc3c[nH]c4ccccc34)o2)C1 | -6.086%
COC(=O)c1ccc(F)c(S(=O)(=O)Nc2ccc(C(N)=O)cc2)c1 | 8.532%
Cc1ccsc1CN(CCN(C)C)C(=O)c1ccccc1C#N | -7.458%
CN(C)Cc1ccnc(C2CN(CCCc3ccccc3)CCO2)n1 (configuration not stated) | 114%
CCN(Cc1nc(Cc2ccccc2)no1)C1CC1 | 93.91%
c1ccc(CCN2CCN(C3CCOC4(CCOCC4)C3)CC2)cc1 (configuration not stated) | 96.21%
c1ccc(Cn2cncn2)c(CNCC2CNc3ccnn3C2)c1 (configuration not stated) | 4.151%
COCc1ccccc1C(=O)N(C)Cc1ncc(C)c(OC)c1C | 29.72%
F[C@@H]1CN(Cc2ccccc2)C[C@@H]1OCc1nc2ccccc2[nH]1 | -3.249%
N#Cc1cnc2ccccc2c1N1CCN(C(=O)C2CCC2)CC1 | 4.022%
Cl.O=C(NCC1CCCO1)c1cc(-c2ccncc2)c2cnccc2n1 (configuration not stated) | 81.36%
CC(NC(=O)Nc1ccc(F)c(F)c1)c1nc[nH]n1 (configuration not stated) | -17.28%
O=c1ccc(-n2ccnc2)nn1CCNS(=O)(=O)c1ccccc1Cl | -3.668%
CC1CC2(CCN(C(=O)c3csnn3)CC2)c2ccccc21 (configuration not stated) | 10.92%
CCc1nnc2n1CCN(Cc1csc(-c3ccc(C)o3)n1)C2 | -1.199%
O=C(NCCc1nnc2n1CCC2)N1CCC2(CCCCC2)C1 | -5.882%
Cc1ccc(C(=O)N2CC[C@@H]3[C@H]2CCC(=O)N3CCN(C)C)cn1.O=C(O)C(F)(F)F.O=C(O)C(F)(F)F | 19.11%
O=C(c1ccc2nccnc2c1)N1CCN(CCO)[C@@H]2CS(=O)(=O)C[C@@H]21 | -5.397%

SMILES | Percent Effect
NCC1CCCCN1Cc1cc(O)c2cccc(F)c2n1 (configuration not stated) | -47.52%
CN(C)S(=O)(=O)c1cccc(NC(=O)Cc2ccon2)c1 | -6.04%
CCN1CCN(c2ccc(C(=O)NC(C)C(=O)N(C)C)cc2)CC1 (configuration not stated) | 1.595%
Cc1ccccc1OCCCC(=O)NCc1ccnc(O)c1 | 0.1065%
CCCC(=O)NCCc1cc(N2CCN(C(C)=O)CC2)nc(C2CC2)n1 | 96.87%
Cc1nc(NC(=O)CCOCC(F)(F)F)ccc1Br | 7.301%
COc1c(C2CCCN2C(=O)c2csc(C(C)C)n2)c(C)nn1C (configuration not stated) | 8.615%
O=C(NCc1ccncc1)N1CCSCC1c1ccc(Cl)cc1 (configuration not stated) | -11.62%
CC(C)C(NCc1ccc(Cn2cncn2)cc1)c1ccccc1 (configuration not stated) | 124.9%
NC(=O)C(NC1CCN(Cc2ccc(F)cc2)CC1)c1ccccc1 (configuration not stated) | 12%
O=c1cc(-c2ccncc2)nc(-c2ccc(CN3CC[C@@H](O)C3)cc2)[nH]1 | 1.525%
Cc1ncc2c(c1CNC(=O)C1(c3ccc(F)cc3)CC1)CCNC2 | 13.15%
OC1(Cn2ccc3ncccc32)CCN(Cc2cccs2)CC1 | 107.1%
Cc1ccc2oc(=O)n(CCC(=O)N3CCN(C)C(=O)C3)c2c1 | 7.292%
CNC(=O)c1cc2c(s1)CCN(C(=O)CCC1CCCN(C)C1)C2 (configuration not stated) | -26.69%
CCOc1ncnc2c1CCN(S(=O)(=O)C1CC1)CC2 | 10.58%
Cn1c(CN2CCCc3cc(F)cc(F)c32)cc(=O)n(C)c1=O | 98.13%
COc1cc(C(=O)N2CC[C@@H](NC(=O)c3ccccn3)[C@H](O)C2)ccn1 | -8.714%
Cn1cc(Cl)c(C(=O)N2CCC(N3CCc4ccccc4C3)CC2)n1 | 3.443%
COc1c(CNCc2ccc(N(C)C)nc2)c(C(C)C)nn1C | -3.12%
Cc1nnc(CN2CCC(N(C)Cc3nnc(C4CC4)n3C)C2)o1 (configuration not stated) | -3.428%
Fc1ccccc1Cc1noc(CN2CCC(N3CCSCC3)CC2)n1 | 5.463%
O=C(NC1CC1)[C@H]1C[C@H]2OCC[C@H]2N(CC2CCOCC2)C1.O=C(O)C(F)(F)F | 0.97%
Cc1nc(C)c(C(=O)N2CCCN(Cc3cnn(C)c3)CC2)s1 | 16.21%
